JMJD2A Tudor inh: blocks the human JMJD2A Tudor domain. O75164. AlphaScreen JMJD2A-Tudor / H3K4me3 peptide binding. Potency, µM (top dose mostly 114 µM), for inactives: top-dose activity change, negative = inhibition, usual class: inhibitors. actives 4.4% (n = 390,000); further: on the % scale 0 is the no-effect control and ±100 the full control effect; nearly all actives have a fitted effect of over 50% in size
Target sequence (O75164 whole entry, looked up, the tested form may be a part): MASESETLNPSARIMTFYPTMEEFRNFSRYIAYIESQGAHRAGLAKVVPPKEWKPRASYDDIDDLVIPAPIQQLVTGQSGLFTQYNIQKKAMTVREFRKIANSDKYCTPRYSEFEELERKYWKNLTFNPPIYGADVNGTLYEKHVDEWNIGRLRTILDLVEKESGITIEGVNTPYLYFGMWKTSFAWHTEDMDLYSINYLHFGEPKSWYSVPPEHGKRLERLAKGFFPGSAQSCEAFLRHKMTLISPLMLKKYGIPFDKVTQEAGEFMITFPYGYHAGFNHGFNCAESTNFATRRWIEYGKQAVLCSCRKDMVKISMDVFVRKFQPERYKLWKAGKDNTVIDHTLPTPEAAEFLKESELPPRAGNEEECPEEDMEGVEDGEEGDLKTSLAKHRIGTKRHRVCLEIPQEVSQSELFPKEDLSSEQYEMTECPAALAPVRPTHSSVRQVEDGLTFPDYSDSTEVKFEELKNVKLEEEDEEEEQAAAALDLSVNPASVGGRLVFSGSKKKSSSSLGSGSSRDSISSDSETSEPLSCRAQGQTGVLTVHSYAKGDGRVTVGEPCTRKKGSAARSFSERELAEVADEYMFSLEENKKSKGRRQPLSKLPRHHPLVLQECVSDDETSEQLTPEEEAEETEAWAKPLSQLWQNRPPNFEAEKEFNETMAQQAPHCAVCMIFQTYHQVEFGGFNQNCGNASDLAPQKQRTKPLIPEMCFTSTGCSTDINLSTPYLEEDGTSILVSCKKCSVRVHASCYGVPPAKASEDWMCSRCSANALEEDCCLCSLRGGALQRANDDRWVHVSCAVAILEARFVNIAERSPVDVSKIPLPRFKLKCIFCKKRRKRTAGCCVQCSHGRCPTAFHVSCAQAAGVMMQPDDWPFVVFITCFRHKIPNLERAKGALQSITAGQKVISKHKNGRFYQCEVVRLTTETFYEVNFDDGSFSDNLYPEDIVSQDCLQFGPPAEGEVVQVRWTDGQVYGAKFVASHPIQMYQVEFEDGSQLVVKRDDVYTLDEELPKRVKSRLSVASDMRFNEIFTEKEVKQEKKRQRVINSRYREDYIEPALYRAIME
HP1b binding inh: blocks HP1-beta chromodomain binding to methylated histone tails; AlphaScreen HP1-beta / biotin-H3K9me3 peptide binding; Potency, µM (series often up to 114 µM), for the others: at the highest dose activity change, negative = inhibition, usual class: inhibitors; actives 0.56% (n = 390,000); AID 540317; further: nearly all actives have a fitted effect of over 70% in size
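AlphaScreen: HP1-beta (50 nM) preformed 30 min with biotin-H3(1-18)K9me3 peptide (50 nM) in PBS pH 7.4, 0.01% Tween-20. Compound added for 30 min at RT, then streptavidin donor/nickel chelate acceptor beads (10 ug/mL) for 30 min.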
L3MBTL1 inh: inhibitors of human L3MBTL1 | Q9Y468 | AlphaScreen L3MBTL1–H3K9me1 peptide binding | Potency, µM (doses to about 57.1 µM), for the others: at the top dose activity, negative = inhibition, hits mostly inhibitors | actives 0.66% (n = 230,000); further: on the % scale 0 is the no-effect control and ±100 the full control effect; nearly all actives have a fitted effect of over 60% in size
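L3MBTL1 50 nM + b-AHA-H3(1-15)K9me1 75 nM, 30 min RT; compound added, 30 min RT; streptavidin donor/Ni-chelate acceptor beads 10 ug/mL each final, 30 min RT dark; AlphaScreen read.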
Sfp inh: blocks B. subtilis Sfp PPTase activity | Biochemical Sfp PPTase activity, qHTS | actives 3.5% (n = 310,000) | Potency, µM, for the others: largest response in the series, negative = inhibition, actives largely listed as inhibitors;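 further: the enzyme is Sfp with the accession as filed and its product quenches rhodamine fluorescence; 0% = enzyme reaction without inhibitor and -100% = no enzyme wells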
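Reaction rates are the 30-min fluorescence difference (ex 525, em 598 nm) in wells containing 15 nM Sfp, 5 uM rhodamine-CoA and 12.5 uM BHQ-2-YbbR at pH 7.6 with 10 mM MgCl2.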
BAZ2B block: blocks human BAZ2B; Q9UIF8; actives 4.4% (n = 360,000); Potency, µM (titrated, usually from 114 µM), for inactives: top-dose activity change, negative = inhibition, most hits filed as inhibitors; AlphaScreen BAZ2B-H3K14Ac peptide displacement; further: on the % scale 0 is the no-effect control and ±100 the full control effect; nearly all actives have a fitted effect of over 60% in size
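Multi-concentration screen (max 110 uM) measuring displacement of acetylated histone H3 peptide from BAZ2B by AlphaScreen, using 50 nM protein, 50 nM peptide and 10 ug/mL streptavidin donor plus Ni-chelate acceptor beads.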
G9a block: blocks human histone lysine methyltransferase G9a. Q96KQ7. G9a H3K9 monomethylation, AlphaScreen, 2 h. Potency, µM (top dose mostly 102 µM), without a hit: top-dose activity, negative = inhibition, usual class: inhibitors. actives 8.8% (n = 350,000); further: on the % scale 0 is the no-effect control and ±100 the full control effect; nearly all actives have a fitted effect of over 75% in size
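Quantitative HTS format: methyltransferase activity on a biotin-tagged H3K9 peptide is measured by AlphaScreen, using a rabbit anti-monomethyl-H3K9 antibody with streptavidin donor and anti-IgG acceptor beads. Final levels are 20 nM enzyme, 500 nM peptide, 20 uM SAM; 2 h RT.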
Starred values were filed as active, the others as inactive; ? = inconclusive; . = not tested or not shown; [ ] = another dose, or the depositor's remark. Sampled rows, rich in hits. Any-hit rate of the full collection: about 12%. The call rests on the fitted dose curve; in most records, active means well fitted curve in the direction sought with a large enough effect; inconclusive means small, poorly fitted or top-dose-only effect, or another doubt; inactive means no such curve, though single readings can be large; an effect the other way counts as inactive or inconclusive. Potency means the concentration at half of the fitted maximal effect.

SMILES	JMJD2A Tudor inh	HP1b binding inh	L3MBTL1 inh	Sfp inh	BAZ2B block	G9a block
CN1CC(=O)N(CC(=O)Nc2ccc(N(C)C)cc2)c2ccccc2C1=O	-26.6%	17.7%	.	?	50.1µM*	14.1µM*
COc1ccc(CCNCC(O)COc2ccc(Cl)cc2)cc1OC (centres undefined)	-24.3%	20.8%	.	29.5%	-16.8%	19.4%[59 µM]
NS(=O)(=O)c1ccc(NN=C2CCN(Cc3ccccc3)CC2)c([N+](=O)[O-])c1	-24.8%	4.7%	-7.0%	-25.8%	7.8%	44.7µM*
Cc1oc(-c2ccccc2F)nc1Cn1c(SCc2ccccc2F)nc2ccncc21	?	-1.0%	.	.	?	12.6µM*
CC(=O)C1=C(O)C(=O)N(Cc2ccco2)C1c1ccc2c(c1)OCO2 (centres undefined)	-28.9%	12.7%	-1.7%	-11.1%	-6.6%	50.1µM*
S=c1[nH]nc(-c2ccncc2)n1/N=C/c1cccc2ccccc12	.	.	-5.2%	-6.3%	-6.5%	1.12µM*
Cc1ccc(CCC(=O)Nc2ccc(CC(=O)O)cc2)o1	?	-0.5%	-11.3%	?	-19.9%	56.2µM*
COc1ccc(Cn2c(SCc3ccc(C(=O)NC4CCCCC4)cc3)nc3cccnc32)cc1	-14.9%	22.9%	.	.	4.4%	-0.5%[59 µM]
COC(=O)c1ccccc1NC(=O)Cn1c(=O)n(CCC(=O)NCc2ccc3c(c2)OCO3)c(=O)c2ccccc21	-14.3%	6.0%	.	.	2.9%	4.3%[59 µM]
CCN(CCCNC(=O)CN1C(=O)COc2ccccc21)c1ccccc1	-26.8%	-2.2%	.	6.8%	-35.8%	?
COc1cc(/C=C/CN2CCN(CCC(C)C)C(CCO)C2)ccc1O (centres undefined)	-24.7%	20.6%	-3.6%	-0.6%	-21.2%	70.8µM*
Oc1c(Br)cc(Br)cc1/C=N/NC(=S)N[C@H]1CC2C=CC1C2 (some centres undefined)	39.8µM*	0.2%	-69.6%	3.3%	17.0%	.
CCCCC(=O)Nc1nc(C)c(-c2csc(Nc3ccccc3OC)n2)s1	?	18.6%	-11.8%	-4.4%	?	?
COC(=O)CN1C(=O)S/C(=C/c2cc(C)n(C)c2C)C1=O	?	-21.4%	-14.8%	12.5%	?	?
Cn1c(=O)c2c(nc(CN3CCN(C(=O)c4ccco4)CC3)n2Cc2ccccc2)n(C)c1=O	-13.1%	8.5%	-2.5%	-19.0%	11.5%	?
CC(Oc1ccccc1)C(=O)Nc1ccccc1C(=O)OCc1cc(=O)n2nc(C(C)C)sc2n1 (centres undefined)	-22.8%	23.8%	.	.	-15.2%	8.1%[59 µM]
C[C@@H]1CN([C@H](C)CO)C(=O)c2cc(NC(=O)c3ccncc3)ccc2O[C@@H]1CN(C)C(=O)Nc1ccccc1	50.1µM*	4.5%	36.9%	.	.	.
CCCNC(=O)N1N=C(c2ccc(N)cc2)c2cc3c(cc2C1C)OCO3 (centres undefined)	.	.	.	-15.0%	.	.
Cn1c(=S)n(/N=C/c2ccc3c(c2)OCO3)c2ccccc21	-21.1%	30.4%	0.6%	-21.1%	-2.2%	0.3%
O=C(O)c1cc(-c2cccs2)nn1-c1ccc(F)cc1	-12.6%	39.2%	?	18.8%	?	44.7µM*
O=c1[nH]c(=S)[nH]c2nc(-c3ccccc3)cnc12	4.1%	32.9%	.	.	.	.
N=C1/C(=C/c2ccco2)C(=O)N=C2SC(CC(=O)N3CCCC3)=NN12	79.4µM*	-4.0%	.	5.2%	?	39.8µM*
Cc1ccc(NC(=O)c2cc(N3C(=O)C=CC3=O)ccc2N2CCOCC2)cc1	11.2µM*	?	-5.4%	4.47µM*	?	1µM*
CCCCN(C)CCCNC(=O)Cn1nc(CC)n2c(cc3sc(C)cc32)c1=O	18.2%	38.6%	.	.	3.4%	-4.7%[59 µM]
CC(/C=C/c1ccco1)=N/NC(=O)c1ccccc1Cl	-33.0%	25.9%	6.5%	35.5µM*	-7.7%	?
SMILES	JMJD2A Tudor inh	HP1b binding inh	L3MBTL1 inh	Sfp inh	BAZ2B block	G9a block
O=c1c2oc3ccccc3c2n(Cc2ccccc2Cl)c(=O)n1Cc1ccco1	-3.3%	4.0%	.	.	-37.3%	-42.5%[59 µM]
CCOc1ccc(C(C)(N)C(=O)O)cc1 (centres undefined)	3.55µM*	5.8%	.	-8.4%	-37.8%	?
CCOC(=O)c1c(-c2ccccc2)csc1NC(=O)c1cc(-c2ccc(C)c(F)c2)on1	-17.5%	29.0%	.	.	-11.1%	-8.9%[59 µM]
CN1C(=O)N(C)c2cccc3cccc1c23	-20.5%	32.6%	.	9.5%	4.4%	20.1%[2.33 µM]
CC1CCCCN1C(=O)Cn1cnc2cc([N+](=O)[O-])ccc2c1=O (centres undefined)	14.1µM*	-14.3%	3.2%	-0.6%	?	-5.9%
CCOC(=O)N1CCN(c2ncnc3c2[nH]c2ccc(F)cc23)CC1	3.5%	24.6%	3.1%	19.3%	-2.8%	7.1%[59 µM]
O=C(O)Cc1sc(Nc2ccccc2)nc1-c1ccc(Cl)cc1	44.7µM*	?	9.1%	?	-27.9%	17.8µM*
O=C(Nc1nnc(-c2ccco2)s1)C1CCCCC1	-28.0%	58.0%	-1.2%	50.1µM*	50.1µM*	14.2%[59 µM]
Nc1cccc(C2=Nc3cccc4cccc(c34)N2)c1	-2.8%	20.3%	13.0%	15.6%	-6.2%	25.1µM*
Cn1c(=O)[nH]c(Nc2ccc(F)cc2)c([N+](=O)[O-])c1=O	?	10.6%	8.6%	24.2%	0.1%	21.6%[59 µM]
Cc1ccc(-c2csc3nc(C)n(-n4cccc4)c(=O)c23)o1	0.0%	47.5%	0.6%	56.2µM*	.	?
Cc1ccc(-n2nc(C(=O)Nc3cccc(C#N)c3)c3c4ccccc4n(C)c3c2=O)cc1	-16.3%	54.4%	.	.	.	15.3%[59 µM]
O=C(CSc1nccc(=O)[nH]1)c1ccccc1Br	-1.3%	1.2%	.	50.1µM*	-18.0%	7.94µM*
COc1ccc(N(CC(=O)NCc2ccco2)S(=O)(=O)c2ccc(C)cc2)cc1OC	-18.9%	13.2%	.	-0.5%	4.1%	20.2%
O=C(COC(=O)c1ccc(Br)o1)Nc1ncc([N+](=O)[O-])s1	?	-20.2%	?	.	?	3.16µM*
Cc1ccc(C2c3[nH]c4ccccc4c3CCN2C(=O)Nc2ccc(C)c(C)c2)cc1 (centres undefined)	?	-17.6%	.	.	?	1.1%[59 µM]
N#Cc1ccc(CN2CCC3(CC2)CCN(C(=O)c2cnccn2)CC3)cc1	.	.	.	21.1%	.	-6.3%[12.7 µM]
COc1ccc(S(=O)(=O)Oc2ccc3c(c2)O/C(=C\c2cccnc2)C3=O)cc1	?	-23.7%	.	-4.8%	?	39.8µM*
CN(C)c1ccc(C=NNc2ccccn2)c(Cl)c1	-25.7%	16.7%	.	.	.	.
